# Reference: paper PMC5540273 (PLoS ONE, 2017)
# Where two headings read alike, the source gives them in different places.
# Columns and labels:
# FGR = settings: concentration: 1 μM, replicates: in singlicate; n = 1
# FLT1 = settings: concentration: 1 μM, replicates: in singlicate; n = 1
# FLT3-autoinhibited = settings: concentration: 1 μM, replicates: in singlicate; n = 1
# FLT3 = settings: concentration: 1 μM, replicates: in singlicate; n = 1
# FLT4 = settings: concentration: 1 μM, replicates: in singlicate; n = 1
# FRK = settings: concentration: 1 μM, replicates: in singlicate; n = 1
# FYN = settings: concentration: 1 μM, replicates: in singlicate; n = 1
# GAK = settings: concentration: 1 μM, replicates: in singlicate; n = 1
# GCN2(Kin.Dom.2,S808G) = test system: T1, GCN2(Kin.Dom.2,S808G); settings: concentration: 1 μM, replicates: in singlicate; n = 1
# T1 construct: gene EIF2AK4
# GRK1 = settings: concentration: 1 μM, replicates: in singlicate; n = 1
# GRK2 = test system: T2, GRK2; settings: concentration: 1 μM, replicates: in singlicate; n = 1
# T2 construct: gene ADRBK1
# GRK3 = test system: T3, GRK3; settings: concentration: 1 μM, replicates: in singlicate; n = 1
# T3 construct: gene ADRBK2
# GRK4 = settings: concentration: 1 μM, replicates: in singlicate; n = 1
# GRK7 = settings: concentration: 1 μM, replicates: in singlicate; n = 1
# GSK3A = settings: concentration: 1 μM, replicates: in singlicate; n = 1
# GSK3B = settings: n = 1
# HASPIN = test system: T4, HASPIN; settings: concentration: 1 μM, replicates: in singlicate; n = 1
# T4 construct: gene GSG2
# HCK = settings: concentration: 1 μM, replicates: in singlicate; n = 1
# HIPK1 = settings: concentration: 1 μM, replicates: in singlicate; n = 1
# HIPK2 = settings: concentration: 1 μM, replicates: in singlicate; n = 1
# [1] = concentration: 1 μM, replicates: in singlicate
# 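Further: KINOMEscan kinase panel screen.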
structure (smiles),measurement,setting,value
O=C(NCCNc1ccnc(Nc2ccc(F)cc2)n1)Nc1ccc2c(c1)OCO2 [GSK1379882],%Inh,FGR,0%
same,%Inh,FLT1,0%
same,%Inh,FLT3-autoinhibited,12%
same,%Inh,FLT3,0%
same,%Inh,FLT4,9%
same,%Inh,FRK,0%
same,%Inh,FYN,34%
same,%Inh,GAK,14%
same,%Inh,"GCN2(Kin.Dom.2,S808G)",0%
same,%Inh,GRK1,0%
same,%Inh,GRK2,0%
same,%Inh,GRK3,0%
same,%Inh,GRK4,0%
same,%Inh,GRK7,0%
same,%Inh,GSK3A,34%
same,%Inh,GSK3B; [1],6%
same,%Inh,HASPIN,0%
same,%Inh,HCK,0%
same,%Inh,HIPK1,0%
same,%Inh,HIPK2,0%
Nc1n[nH]c2ncc(-c3ccccc3)cc12 [SB-517081],%Inh,FGR,28%
same,%Inh,FLT1,7%
same,%Inh,FLT3-autoinhibited,49%
same,%Inh,FLT3,72%
same,%Inh,FLT4,0%
same,%Inh,FRK,15%
same,%Inh,FYN,26%
same,%Inh,GAK,70%
same,%Inh,"GCN2(Kin.Dom.2,S808G)",52%
same,%Inh,GRK1,0%
same,%Inh,GRK2,0%
same,%Inh,GRK3,22%
same,%Inh,GRK4,21%
same,%Inh,GRK7,0%
same,%Inh,GSK3A,34%
same,%Inh,GSK3B; 1 µM,20%
same,%Inh,HASPIN,0%
same,%Inh,HCK,0%
same,%Inh,HIPK1,0%
same,%Inh,HIPK2,0%
Cc1nnc(-c2ccc(C)c(-c3ccc(C(=O)O)cc3)c2)o1 [GW608005],%Inh,FGR,12%
same,%Inh,FLT1,20%
same,%Inh,FLT3-autoinhibited,4%
same,%Inh,FLT3,0%
same,%Inh,FLT4,12%
same,%Inh,FRK,0%
same,%Inh,FYN,10%
same,%Inh,GAK,5%
same,%Inh,"GCN2(Kin.Dom.2,S808G)",0%
same,%Inh,GRK1,0%
same,%Inh,GRK2,0%
same,%Inh,GRK3,0%
same,%Inh,GRK4,0%
same,%Inh,GRK7,0%
same,%Inh,GSK3A,7%
same,%Inh,GSK3B; [1],0%
same,%Inh,HASPIN,0%
same,%Inh,HCK,0%
same,%Inh,HIPK1,0%
same,%Inh,HIPK2,0%
COc1ccc(Nc2nccc(N3CCC(NS(=O)(=O)c4ccc(NC(C)=O)cc4)C3)n2)cc1 (centres unmarked) [GSK1379729],%Inh,FGR,26%
same,%Inh,FLT1,26%
same,%Inh,FLT3-autoinhibited,27%
same,%Inh,FLT3,29%
same,%Inh,FLT4,26%
same,%Inh,FRK,16%
same,%Inh,FYN,15%
same,%Inh,GAK,9%
same,%Inh,"GCN2(Kin.Dom.2,S808G)",14%
same,%Inh,GRK1,9%
same,%Inh,GRK2,3%
same,%Inh,GRK3,0%
same,%Inh,GRK4,49%
same,%Inh,GRK7,0%
same,%Inh,GSK3A,0%
same,%Inh,GSK3B; [1],7%
same,%Inh,HASPIN,19%
same,%Inh,HCK,7%
same,%Inh,HIPK1,0%
same,%Inh,HIPK2,20%
O=c1cc(N2CCOCC2)nc2n(Cc3ccc(F)c(Cl)c3)ccn12 [GSK2297099],%Inh,FGR,25%
same,%Inh,FLT1,10%
same,%Inh,FLT3-autoinhibited,2%
same,%Inh,FLT3,0%
same,%Inh,FLT4,0%
same,%Inh,FRK,0%
same,%Inh,FYN,56%
same,%Inh,GAK,1%
same,%Inh,"GCN2(Kin.Dom.2,S808G)",2%
same,%Inh,GRK1,0%
same,%Inh,GRK2,0%
same,%Inh,GRK3,0%
same,%Inh,GRK4,0%
same,%Inh,GRK7,0%
same,%Inh,GSK3A,0%
same,%Inh,GSK3B; [1],8%
same,%Inh,HASPIN,0%
same,%Inh,HCK,0%
same,%Inh,HIPK1,7%
same,%Inh,HIPK2,0%
COc1ccc(-n2cnc3c(N)ncnc32)cc1 [SKF-97236],%Inh,FGR,0%
same,%Inh,FLT1,24%
same,%Inh,FLT3-autoinhibited,34%
same,%Inh,FLT3,83%
same,%Inh,FLT4,22%
same,%Inh,FRK,0%
same,%Inh,FYN,25%
same,%Inh,GAK,27%
same,%Inh,"GCN2(Kin.Dom.2,S808G)",0%
same,%Inh,GRK1,0%
same,%Inh,GRK2,12%
same,%Inh,GRK3,0%
same,%Inh,GRK4,22%
same,%Inh,GRK7,3%
same,%Inh,GSK3A,6%
same,%Inh,GSK3B; [1],15%
same,%Inh,HASPIN,0%
same,%Inh,HCK,0%
same,%Inh,HIPK1,24%
same,%Inh,HIPK2,5%
CC(C)(C)c1ccc(C(=O)Nc2cn3cc(-c4ccccc4)ccc3n2)cc1,%Inh,FGR,0%
same,%Inh,FLT1,0%
same,%Inh,FLT3-autoinhibited,0%
same,%Inh,FLT3,35%
same,%Inh,FLT4,0%
same,%Inh,FRK,10%
same,%Inh,FYN,0%
same,%Inh,GAK,0%
same,%Inh,"GCN2(Kin.Dom.2,S808G)",8%
same,%Inh,GRK1,25%
same,%Inh,GRK2,0%
same,%Inh,GRK3,0%
same,%Inh,GRK4,26%
same,%Inh,GRK7,0%
same,%Inh,GSK3A,12%
same,%Inh,GSK3B; [1],30%
same,%Inh,HASPIN,0%
same,%Inh,HCK,13%
same,%Inh,HIPK1,43%
same,%Inh,HIPK2,52%
CN1C(=O)C(Nc2ccccc2)=C(c2ccccc2)C1=O [SB-300079],%Inh,FGR,0%
same,%Inh,FLT1,0%
same,%Inh,FLT3-autoinhibited,0%
same,%Inh,FLT3,0%
same,%Inh,FLT4,0%
same,%Inh,FRK,0%
same,%Inh,FYN,0%
same,%Inh,GAK,0%
same,%Inh,"GCN2(Kin.Dom.2,S808G)",6%
same,%Inh,GRK1,26%
same,%Inh,GRK2,0%
same,%Inh,GRK3,0%
same,%Inh,GRK4,0%
same,%Inh,GRK7,0%
same,%Inh,GSK3A,9%
same,%Inh,GSK3B; [1],3%
same,%Inh,HASPIN,15%
same,%Inh,HCK,13%
same,%Inh,HIPK1,28%
same,%Inh,HIPK2,9%
Cc1nnc(-c2ccc3ncn(-c4ccc(S(C)=O)cc4)c3c2)o1 (centres unmarked),%Inh,FGR,18%
same,%Inh,FLT1,8%
same,%Inh,FLT3-autoinhibited,0%
same,%Inh,FLT3,8%
same,%Inh,FLT4,0%
same,%Inh,FRK,0%
same,%Inh,FYN,8%
same,%Inh,GAK,2%
same,%Inh,"GCN2(Kin.Dom.2,S808G)",19%
same,%Inh,GRK1,11%
same,%Inh,GRK2,0%
same,%Inh,GRK3,0%
same,%Inh,GRK4,0%
same,%Inh,GRK7,0%
same,%Inh,GSK3A,74%
same,%Inh,GSK3B; [1],36%
same,%Inh,HASPIN,0%
same,%Inh,HCK,13%
same,%Inh,HIPK1,28%
same,%Inh,HIPK2,10%
COc1ccc(-c2coc3ccc(-c4nnc(SCc5cccc(C#N)c5)o4)cc23)cc1,%Inh,FGR,0%
same,%Inh,FLT1,0%
same,%Inh,FLT3-autoinhibited,10%
same,%Inh,FLT3,13%
same,%Inh,FLT4,0%
same,%Inh,FRK,0%
same,%Inh,FYN,5%
same,%Inh,GAK,12%
same,%Inh,"GCN2(Kin.Dom.2,S808G)",0%
same,%Inh,GRK1,9%
same,%Inh,GRK2,0%
same,%Inh,GRK3,0%
same,%Inh,GRK4,0%
same,%Inh,GRK7,27%
same,%Inh,GSK3A,96.1%
same,%Inh,GSK3B; [1],45%
same,%Inh,HASPIN,0%
same,%Inh,HCK,20%
same,%Inh,HIPK1,32%
same,%Inh,HIPK2,24%
